Only some compounds are listed: those with a hit (about 6.3% of all), similar ones and a draw of the others.
ATXN viability – viability counter-screen for ATXN expression inhibitors | AID 651635 | actives 0.49% (n = 400,000) | S2 cells (HEK-293 line with an ATXN2-luciferase reporter) viability, CellTiter-Fluor protease fluorescence, 24 h | Potency, µM (series often up to 56.7 µM), hits mostly cytotoxic; further: nearly all actives have a fitted effect of over 40% in size
TGFb inhibitor – TGF-b pathway inhibition. actives 1.2% (n = 410,000). HepG2 CAGA-GFP TGF-b/SMAD3 reporter, GFP fluorescence, 18 h; TGF-beta stimulated, 500 pg/mL final. Potency, µM (series often up to 46.1 µM), inactives show top-dose activity, negative = inhibition, hits mostly inhibitors; further: on the % scale 0 is the no-effect control and ±100 the full control effect; nearly all actives have a fitted effect of over 65% in size
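Cell-based qHTS in HEPG2 carrying a CAGA-GFP Smad reporter; compounds added before 500 pg/mL final TGF-beta, 18 h incubation at 37 degrees C, GFP fluorescence quantified per cell by imaging cytometry.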
RORg inh – ROR gamma (mouse) transcription inhibition; P51450; Potency, µM (highest dose often 53.6 µM), for inactives: top-dose activity change, negative = inhibition, most hits filed as inhibitors; Drosophila S2 Gal4-RORgamma UAS-luciferase reporter, 20 h; actives 5.4% (n = 310,000); further: on the % scale 0 is the no-effect control and ±100 the full control effect; nearly all actives have a fitted effect of over 60% in size
Target sequence (P51450 whole entry, looked up, the tested form may be a part): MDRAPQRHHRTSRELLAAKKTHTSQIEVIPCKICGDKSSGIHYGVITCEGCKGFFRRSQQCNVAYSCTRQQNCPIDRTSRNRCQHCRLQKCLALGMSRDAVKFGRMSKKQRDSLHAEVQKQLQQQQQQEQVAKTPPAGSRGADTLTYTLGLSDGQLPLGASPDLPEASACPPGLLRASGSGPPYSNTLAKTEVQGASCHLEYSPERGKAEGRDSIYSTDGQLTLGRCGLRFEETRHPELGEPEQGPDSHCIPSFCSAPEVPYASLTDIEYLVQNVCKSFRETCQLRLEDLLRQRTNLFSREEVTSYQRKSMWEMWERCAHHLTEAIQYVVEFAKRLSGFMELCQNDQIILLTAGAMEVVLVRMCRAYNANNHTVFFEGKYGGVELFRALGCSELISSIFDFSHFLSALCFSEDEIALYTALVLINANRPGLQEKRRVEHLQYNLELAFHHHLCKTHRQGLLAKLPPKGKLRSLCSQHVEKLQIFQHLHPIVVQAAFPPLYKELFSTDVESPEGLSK
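Stably transfected Drosophila Schneider cells are the test system, with ROR gamma fused to Gal4 and luciferase under UAS control; luminescence is read after 20 hr of 700 uM copper sulfate induction at ambient temperature.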
HepG2 viability – counter-screen for TGF-b inhibitors: cytotoxicity in HepG2 cells | HepG2 CAGA-GFP viability, ATP luminescence, 18 h | Potency, µM (titrated, usually from 46.1 µM), inactives show top-dose activity change, negative = cytotoxicity, usual class: cytotoxic | actives 0.76% (n = 410,000)
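HepG2 CAGA-GFP cells (1000/well, DMEM with 1% FBS) received compound, then TGF-beta at 500 pg/mL final, and were incubated 18 hours at 37 degrees C. Viability was read by CellTiter-Glo luminescence. Media-only wells were set as complete cell-killing and DMSO as no toxicity.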
ATXN2 expr inh – inhibitors of ATXN2 expression; Potency, µM (highest dose often 57 µM), for the others: top-dose activity change, negative = inhibition, hits mostly inhibitors; actives 0.72% (n = 360,000); HEK-293 ATXN2-luciferase reporter, luminescence, 24 h; further: on the % scale 0 is the no-effect control and ±100 the full control effect; nearly all actives have a fitted effect of over 55% in size
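ATXN2-luciferase reporter cells (luciferase flanked by upstream and downstream ATXN2 gene portions) were treated 24 h at 37 °C with compounds at up to 57 uM. SteadyGlo luminescence gave expression; GF-AFC fluorescence gave viability.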
Gal4-VP16 FLuc – inhibits Gal4-VP16 luciferase reporter, ROR gamma counter-screen; AID 2546; Drosophila S2 Gal4-VP16 UAS-luciferase, luminescence, 20 h; actives 3.5% (n = 310,000); Potency, µM (titrated, usually from 53.6 µM), inactives show top-dose activity, negative = inhibition, hits mostly inhibitors;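 further: Gal4-VP16 expression switched on by copper sulfate through the metallothionein promoter; on the % scale 0 is the no-effect control and ±100 the full control effect; nearly all actives have a fitted effect of over 50% in size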
The depositor's hits bear a star; i = inactive; ? = inconclusive; nt = no result given; ! = a repeat was not active; [ ] = another dose, or the depositor's remark. The call rests on the fitted dose curve; in most records, active means well fitted curve in the direction sought with a large enough effect; inconclusive means small, poorly fitted or top-dose-only effect, or another doubt; inactive means no such curve, though single readings can be large; an effect the other way counts as inactive or inconclusive. Potency means the concentration at half of the fitted maximal effect.

SMILES	ATXN viability	TGFb inhibitor	RORg inh	HepG2 viability	ATXN2 expr inh	Gal4-VP16 FLuc
CN1CCN(C(=O)CCN2C(=O)/C(=C/c3ccccc3Cl)SC2=S)CC1	?	?	17.8µM*	-29.0%	43.4%	-0.6%
C=CCn1c(-c2csc(-c3ccc(Cl)cc3)n2)n[nH]c1=S	i	-7.4%	?	-4.3%	-3.7%	1.78µM*
Cc1ccccc1Nc1nc(N)c2ccccc2n1	i	-8.6%	?	11.2µM*	-2.1%	?
O=C(O)c1ccc2c(=O)n(-c3ccccc3F)c(=S)[nH]c2c1	i	-0.7%	-19.3%	-1.4%	-5.7%	3.6%
CCn1c(C)nnc1SCC(=O)Nc1ccc(Cl)cc1	i	1.9%	40.7%	-39.9%	nt	4.5%
COc1cc(/C=C/C(=O)N2CCCCC2=O)cc(OC)c1OC	nt	nt	7.08µM*	nt	nt	7.94µM*
CNc1nc(-c2ccccc2)[n+](-c2ccc(C)cc2)s1	i	6.8%	7.94µM*	-6.8%	-5.6%	7.08µM*
COc1cccc(C2CC(c3cccc(NS(C)(=O)=O)c3)=NN2C(=O)c2ccccc2)c1OC (stereo not drawn)	?	?	2µM*	-8.8%	-6.2%	-13.4%
COc1ccc(Nc2nc(Nc3ccc(OC)cc3)nc(-n3[nH]c(=O)c(C)c3C)n2)cc1	i	0.0%	1.26µM*	-23.1%	-21.7%	3.98µM*
O=C(CCS(=O)(=O)c1nc(-c2ccc3c(c2)OCO3)cc(C(F)(F)F)n1)Nc1ccc(F)cc1F	nt	17.8µM*	nt	-70.2%	nt	nt
Cc1cc(C)c2c(=O)n(CC(=O)Nc3ccc(Cl)cc3)sc2n1	?	?	?	-22.2%	-23.4%	12.6µM*
Cc1ccccc1C(=O)N/N=C/c1ccncc1	i	1.4%	-4.7%	-19.2%	5.0%	-0.1%
COc1ccc(-c2cc(C(=O)NC3=NCCS3)c3ccccc3n2)cc1OC	nt	-5.3%	?	0.1%	-5.8%	0.5%
CNC(=S)N1N=C(c2ccc(Br)cc2)CC1c1ccc(OC)cc1 (stereo not drawn)	?	?	?	-5.1%	0.0%	?
O=C(N/N=C\c1ccncc1)c1ccccc1O	i	-2.8%	11.2µM*	-13.8%	nt	?
Cc1ccc2nc(N(CCCN(C)C)C(=O)c3ccc(Br)s3)sc2c1	22.4µM*!	?	10.5%	12.6µM*!	?	-10.4%
COc1cccc(NC(=O)C(=O)NCC(c2ccco2)N2CCc3ccccc3C2)c1 (stereo not drawn)	i	-1.0%	nt	8.0%	8.9%	nt
O=C(Cn1c(=O)n(-c2ccc(Cl)cc2)c(=O)c2sc3ccccc3c21)NC1CCCC1	i	29.4%	nt	-45.5%	9.7%	nt
Cc1c(F)cc2c(=O)c(C(=O)O)cn3c2c1CCC3C (stereo not drawn)	i	nt	nt	nt	9.9%	nt
Cc1[nH]n(-c2ccccc2)c(=O)c1N=Nc1ccc(F)cc1	i	8.3%	-24.9%	5.2%	13.8%	?
CC(C)c1ccc(NC(c2nnc(-c3ccccc3)o2)c2ccc(F)cc2Cl)cc1 (stereo not drawn)	i	0.6%	nt	-12.1%	-5.9%	nt
Cn1c(=O)c(F)c(Nc2ccc(I)cc2F)c2c(=O)n(C[C@@H](O)CO)cnc21	nt	nt	nt	nt	-11.3%	nt
COc1ccccc1C1=NNC(=NCc2ccccc2)SC1	i	3.7%	11.2µM*	3.9%	-4.3%	-5.0%
O=C(NNc1nc(-c2ccc(F)cc2)cs1)c1ccccc1	?	-18.1%	5.01µM*	1.8%	?	?
COc1cc(NC(=O)CSc2ncnc3sc4c(c23)CCC(C)C4)c(C(=O)O)cc1OC (stereo not drawn)	i	-2.2%	11.2µM*	7.6%	-0.5%	?
SMILES	ATXN viability	TGFb inhibitor	RORg inh	HepG2 viability	ATXN2 expr inh	Gal4-VP16 FLuc
Clc1cccc(Nc2ncnc3c2nc2n3CCCCC2)c1	nt	-43.4%	nt	-19.2%	nt	nt
Cn1cc(-c2cc3n(n2)CCC(=O)N3CCCC(=O)NCc2ccccc2Cl)c2ccccc21	i	?	nt	-21.9%	-16.7%	nt
O=C(c1ccc2c(c1)OCCO2)N(Cc1cccnc1)c1nc2c(Cl)cccc2s1	nt	?	nt	-20.1%	nt	nt
C/C(=C\C(=O)c1ccccc1)Nc1ccc(O)cc1	i	-23.4%	?	-25.4%	39.2%	13.0%
O=C(NC(=S)Nc1ccc(O)cc1)C1CCCC1	?	?	nt	-60.4%	nt	nt
O=[N+]([O-])c1ccc(S(=O)(=O)N2CCN(c3nc(-c4cccs4)nc4ccccc34)CC2)cc1	nt	4.6%	nt	1.1%	nt	nt
COc1ccccc1Nc1nc(-c2sc(NC(=O)c3ccccc3)nc2C)cs1	i	-1.7%	-39.2%	-10.7%	3.4%	-0.6%
S=C(Nc1ccc2c(c1)OCO2)N1CCN(Cc2ccco2)CC1	i	0.3%	11.2µM*	-18.4%	-30.2%	11.2µM*
COc1ccc(CCN(C)CCCOc2ccc(S(=O)(=O)c3[nH]c4ccccc4c3C(C)C)cc2)cc1OC	nt	nt	14.1µM*	nt	-17.2%	17.8µM*
CC(C)(O)CN(CCCNC(=S)Nc1ccccc1)C(=S)Nc1ccccc1	i	-1.8%	nt	-5.4%	11.2%	nt
CC1(C)CC(=O)C(N=Nc2ccc3ncsc3c2)=C(O)C1	i	-4.5%	-18.0%	-13.2%	25.7%	-10.8%
Cc1ccc(SCC(=O)Nc2nnc(-c3ccco3)o2)cc1	i	3.8%	nt	1.5%	-37.2%	nt
O=C(CNC(=O)c1ccc(Cl)cc1)c1ccc(Br)cc1	i	33.9%	23.6%	8.1%	31.1%	19.8%
COC(=O)c1cccc(NS(=O)(=O)c2cccs2)c1C	i	-0.7%	38.2%	23.0%	27.2%	28.9%
O=NNc1nc2ccccc2n1Cc1ccccc1	i	?	1.78µM*	0.0%	?	2.82µM*
O=C(/C=C/c1ccccc1)c1cccs1	nt	nt	22.4µM*	nt	nt	-5.2%
O=C(Nc1ccccn1)Nc1cccs1	i	6.4%	21.6%	-3.9%	11.5%	10µM*
C=CCNC(=S)Nc1c(C(=O)OC)[nH]c2cc(OC)ccc12	?	3.0%	2.82µM*	-6.7%	nt	?
CC(C)(C)c1ccc(S(=O)(=O)N[C@H]2CC[C@@H](n3cc(C(=O)N4CCCC4)nn3)CC2)cc1	i	nt	nt	nt	nt	nt
